Reference: PubChem BioAssay (EPA / NIEHS)
“And” between values parts separate entries of the source, which are not always exact repeats. Identical values can stand only once. Results filed as inconclusive are left out. A structure can be active in one record and inactive in another. The source made the active and inactive calls. How the source made its calls, unless noted: active means hit-call score of the fitted dose curve at least 0.9, where 1 is the maximum; inconclusive means response in the unintended direction; inactive means score below 0.9.

How the values were obtained:
[1] = read-out: Transforming Growth Factor (TGFA), TGFA (gene 7039); test: LTEA_HepaRG_TGFA: Life Technologies and Expression Analysis (LTEA) Assay for Transforming Growth Factor (TGFA) using HepaRG (AID 2283532; active means hit-call score of the fitted dose curve at least 0.9, where 1 is the maximum; inactive means score below 0.9); conditions: mRNA level, 48 h; actives raise or lower the signal
Outline: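 TGFA transcript quantified by qRT-PCR (Fluidigm arrays) against three housekeeping genes, after 48 hours chemical treatment of HepaRG cells. Top concentration 100 uM with half-log dilutions, 8 points, duplicates, 0.5% DMSO.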

[2] = read-out: Transforming Growth Factor (TGFB1), TGFB1 (gene 7040); test: LTEA_HepaRG_TGFB1: Life Technologies and Expression Analysis (LTEA) Assay for Transforming Growth Factor (TGFB1) Transporter using HepaRG (AID 2283533; active means hit-call score of the fitted dose curve at least 0.9, where 1 is the maximum; inactive means score below 0.9); conditions: mRNA level, 48 h; actives raise or lower the signal
Outline: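 HepaRG, 48 h post-plating, switched to serum-free induction medium; chemicals 100 uM top, half-log, 8 pts, 0.5% DMSO, dup; 48 h exposure; RNA → Fluidigm TaqMan qRT-PCR; norm ACTB/GAPDH/POLR2A; bidirectional fit vs DMSO.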

TIMP1, TIMP1 (gene 7076) = test: LTEA_HepaRG_TIMP1: Life Technologies and Expression Analysis (LTEA) Assay for TIMP1 using HepaRG (AID 2283534; active means hit-call score of the fitted dose curve at least 0.9, where 1 is the maximum; inactive means score below 0.9;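 further: TaqMan qRT-PCR signal normalized to ACTB GAPDH and POLR2A housekeeping genes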); conditions: mRNA level, 48 h; actives raise or lower the signal
Outline: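 Readout is TIMP1 mRNA level measured by qRT-PCR and normalized to three housekeeping genes. Human HepaRG cells were treated for 48 h in duplicate at eight concentrations up to 100 uM (0.5% DMSO); gain or loss fitted against DMSO.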

[3] = read-out: Tumor necrosis factor receptor 1 (TNFRSF1A), TNFRSF1A (gene 7132); test: LTEA_HepaRG_TNFRSF1A: Life Technologies and Expression Analysis (LTEA) Assay for Tumor necrosis factor receptor 1 (TNFRSF1A) using HepaRG (AID 2283535; active means hit-call score of the fitted dose curve at least 0.9, where 1 is the maximum; inactive means score below 0.9); conditions: mRNA level, 48 h; actives raise or lower the signal
Outline: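 Read-out is TNFRSF1A transcript level by TaqMan qRT-PCR, normalized to three housekeeping genes, scored as gain or loss of signal versus 0.5% DMSO. Human HepaRG cells received test chemicals for 48 h at up to 100 uM (half-log series).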

[4] = read-out: Thyroid Hormone Responsive (THRSP), THRSP (gene 7069); test: LTEA_HepaRG_THRSP: Life Technologies and Expression Analysis (LTEA) Assay for Thyroid Hormone Responsive (THRSP) using HepaRG (AID 2283536; active means hit-call score of the fitted dose curve at least 0.9, where 1 is the maximum; inactive means score below 0.9); conditions: mRNA level, 48 h; actives raise or lower the signal
Outline: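 THRSP transcript quantified by Fluidigm qRT-PCR against three housekeeping genes after 48 h chemical exposure of HepaRG cells in serum-free induction medium; eight-point half-log series, top 100 uM, 0.5% DMSO vehicle, duplicate wells.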

[5] = read-out: UDP glucuronosyltransferase (UGT1A1), UGT1A1 (gene 54658); test: LTEA_HepaRG_UGT1A1: Life Technologies and Expression Analysis (LTEA) Assay for UDP glucuronosyltransferase (UGT1A1) using HepaRG (AID 2283538; active means hit-call score of the fitted dose curve at least 0.9, where 1 is the maximum; inactive means score below 0.9); conditions: mRNA level, 48 h; actives raise or lower the signal
Outline: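 Cells are plated, cultured 48 h, switched to serum-free induction medium, then dosed 48 h at eight concentrations (max 100 uM, 0.5% DMSO). RNA is isolated and UGT1A1 expression measured by qRT-PCR; changes versus DMSO are fitted in both directions.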

[6] = read-out: X-box binding protein 1 (XBP1), XBP1 (gene 7494); test: LTEA_HepaRG_XBP1: Life Technologies and Expression Analysis (LTEA) Assay for X-box binding protein 1 (XBP1) using HepaRG (AID 2283540; active means hit-call score of the fitted dose curve at least 0.9, where 1 is the maximum; inactive means score below 0.9); conditions: mRNA level, 48 h; actives raise or lower the signal
Outline: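 Transcript levels of XBP1, measured by qRT-PCR and normalised to three housekeeping genes, were fitted bidirectionally relative to 0.5% DMSO controls. Human HepaRG cells received eight-point half-log dilutions from 100 uM for 48 h.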

[7] = LTEA_HepaRG_LDH_cytotoxicity: Cytotoxicity Assessment in the Life Technologies and Expression Analysis (LTEA) Assay (AID 2283563);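 on AC50: LDH activity released into spent culture medium as a marker of cell death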
Outline: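 Cells were thawed and plated for 48 h. Medium was then replaced with serum-free induction medium. Chemicals (8 half-log points, maximum 100 uM, 0.5% DMSO) were added in duplicate for 48 h, after which spent medium was assayed for LDH.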

[8] = Tanguay_ZF_120hpf_MORT_legacy: (Legacy) Oregon State University Tanguay Lab 120 Hour Post-fertilization zebrafish Assay for Mortality (AID 2283633)
Outline: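 5D WT zebrafish, chorion removed 4 hpf; 1 embryo/well from 6 hpf; static exposure to 120 hpf, 28C, dark, sealed. Final DMSO 0.64%. Readout: binary mortality, brightfield, 24 + 120 hpf; DMSO as negative control.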

[9] = read-out: Cellular tumor antigen p53 (Homo sapiens) (UniProt P04637); test: LTEA_HepaRG_TP53: Life Technologies and Expression Analysis (LTEA) Assay for Tumor Protein P53 (TP53) using HepaRG (AID 2283537; active means hit-call score of the fitted dose curve at least 0.9, where 1 is the maximum; inactive means score below 0.9); conditions: mRNA level, 48 h; actives raise or lower the signal
Outline: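 TP53 transcript measured by qRT-PCR, normalized to three housekeeping genes, after 48 h treatment of human HepaRG cultures with chemicals from 100 uM downward in half-log steps (0.5% DMSO vehicle, serum-free induction medium). Up- or down-regulation fitted against DMSO.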

[10] = TOX21_p53_BLA_p2_viability: Viability Assessment in the Tox21 HCT-116 p53 Agonism Beta-lactamase Assay, Phase 2 (AID 2283591);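 further: compound exposure lasted 16 h at 37 °C; actives lower the ATP signal meaning cytotoxicity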
Outline: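 Cytotoxicity readout: CellTiter-Glo ATP luminescence, 30 min at room temperature, after the beta-lactamase read. Cells were HCT116 exposed 16 h at 37C to compounds pin-transferred at 217-fold dilution from DMSO stocks.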

[11] = biological target: Cellular tumor antigen p53 (Homo sapiens) (UniProt P04637); test: TOX21_p53_BLA_p2_ratio: Tox21 HCT-116 p53 Agonism Beta-lactamase Assay, Ratio, Phase 2 (AID 2283592)
Outline: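 Plated HCT116 p53-bla cells (4000/well) received compound after 5 h, then 16 h at 37C/5% CO2. CCF4-AM added, 2 h RT. Ratio of 460 to 530 nm emission taken as the p53 reporter signal.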

[12] = TOX21_p53_BLA_p3_viability: Viability Assessment in the Tox21 HCT-116 p53 Agonism Beta-lactamase Assay, Phase 3 (AID 2283593);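 further: cells exposed to compound for 16 h before reading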
Outline: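 Cellular ATP was quantified by CellTiter-Glo luminescence, read after 30 min at room temperature. Beforehand, HCT116 cells (4000/well) received compound 5 h post-seeding, 217-fold diluted from DMSO, then incubated 16 h at 37C.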

[13] = TOX21_p53_BLA_p4_viability: Viability Assessment in the Tox21 HCT-116 p53 Agonism Beta-lactamase Assay, Phase 4 (AID 2283597);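 further: hits lower the luminescence signal meaning cytotoxicity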
Outline: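 Readout: ATP luminescence (CellTiter-Glo), measured 30 min after reagent addition at RT. The reagent followed a 2 h CCF4-AM incubation, and the cells had been exposed to compound for 16 h at 37C.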

[14] = biological target: Cellular tumor antigen p53 (Homo sapiens) (UniProt P04637); test: TOX21_p53_BLA_p4_ratio: Tox21 HCT-116 p53 Agonism Beta-lactamase Assay, Ratio, Phase 4 (AID 2283601)
Outline: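 Signal is the blue/green (460nm/530nm) ratio of cleaved versus uncleaved CCF4-AM substrate, read after 2 h substrate loading. Cells were HCT116 carrying the p53-responsive beta-lactamase reporter, dosed 16 h at 37C, 5% CO2; CellTiter-Glo measured in parallel.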

[15] = read-out: UDP glucuronosyltransferase (UGT1A6), UGT1A6 (gene 54578); test: LTEA_HepaRG_UGT1A6: Life Technologies and Expression Analysis (LTEA) Assay for UDP glucuronosyltransferase (UGT1A6) using HepaRG (AID 2283539; active means hit-call score of the fitted dose curve at least 0.9, where 1 is the maximum; inactive means score below 0.9); conditions: mRNA level, 48 h; actives raise or lower the signal
Outline: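 HepaRG, 48 h post-plating switch to serum-free induction medium; chemical 48 h, 100 uM top, half-log x8, duplicate, 0.5% DMSO. Phenobarbital 1mM induction control. UGT1A6 mRNA by TaqMan qRT-PCR; gain/loss fit vs DMSO.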

[16] = ATG_XTT_Cytotoxicity: Cytotoxicity Assessment in the Attagene TRANS-FACTORIAL HepG2 Assay (AID 2283584)
Outline: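 Cells: human HepG2, transiently transfected with MRTU reporter constructs. Exposure 24 h. Readout: XTT, cell number. Baseline/neg ctrl DMSO; loss-of-signal scored.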

[17] = biological target: Cellular tumor antigen p53 (Homo sapiens) (UniProt P04637); test: TOX21_p53_BLA_p3_ratio: Tox21 HCT-116 p53 Agonism Beta-lactamase Assay, Ratio, Phase 3 (AID 2283596)
Outline: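 Cells were seeded at 4000/well, rested 5 h at 37C, then dosed with DMSO compound solutions (217-fold dilution) for 16 h. CCF4-AM substrate was loaded for 2 h at room temperature, and the 460/530 nm emission ratio was fitted for gain of signal versus DMSO.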

[18] = biological target: Cellular tumor antigen p53 (Homo sapiens) (UniProt P04637); test: TOX21_p53_BLA_p5_ratio: Tox21 HCT-116 p53 Agonism Beta-lactamase Assay, Ratio, Phase 5 (AID 2283599)
Outline: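 Beta-lactamase reporter ratio (blue 460 nm over green 530 nm, 405 nm excitation) after 2 h CCF4-AM loading, in HCT-116 cells exposed 16 h at 37 C to compounds pinned at 217-fold dilution. Increases relative to DMSO baseline scored.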

[19] = TOX21_p53_BLA_p5_viability: Viability Assessment in the Tox21 HCT-116 p53 Agonism Beta-lactamase Assay, Phase 5 (AID 2283600)
Outline: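 Workflow: seed 4000 cells per well, wait 5 h, add compounds (DMSO, 217-fold dilution), incubate 16 h, load CCF4-AM 2 h, add CellTiter-Glo, read luminescence after 30 min.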

Measured: AC50

Chain of Cellular tumor antigen p53 (Homo sapiens) (P04637 whole entry, looked up): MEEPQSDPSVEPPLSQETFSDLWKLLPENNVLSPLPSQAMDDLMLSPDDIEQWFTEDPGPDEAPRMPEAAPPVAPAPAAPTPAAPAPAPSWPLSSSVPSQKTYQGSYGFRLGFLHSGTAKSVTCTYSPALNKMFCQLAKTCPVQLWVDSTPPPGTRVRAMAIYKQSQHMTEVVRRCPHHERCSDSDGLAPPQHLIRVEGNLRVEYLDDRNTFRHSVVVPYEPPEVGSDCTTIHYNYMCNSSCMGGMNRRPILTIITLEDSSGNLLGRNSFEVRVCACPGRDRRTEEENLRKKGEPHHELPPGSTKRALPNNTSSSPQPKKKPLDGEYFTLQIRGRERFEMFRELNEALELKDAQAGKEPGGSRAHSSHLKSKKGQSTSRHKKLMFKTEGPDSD

N#CC(Br)Br
inactive: [1] | [2] | TIMP1, TIMP1 (gene 7076) | [3] | [4] | [5] | [6] | [7] | [8]

CC(C)(O)c1cnn2c(-c3ccc(F)c(-c4c(F)cccc4C#N)c3)cnc2n1
active: [1] 12.6 µM | [5] 0.268 µM
inactive: [2] | TIMP1, TIMP1 (gene 7076) | [3] | [4] | [9] | [6] | [7] | [10] | [11] | [12] | [13] | [14] | [8]

Cc1cc(N=Nc2ccccc2C)ccc1N
active: [1] 12.6 µM | [2] 2.72 µM | [9] 1.97 µM | [5] 85.9 µM | [15] 12.2 µM | [6] 4 µM | [7] 5.21 µM | [10] 81 µM | [11] 73.1 µM | [13] 46.1 µM | [18] 73.3 µM and 76.2 µM | [14] 74.4 µM
inactive: TIMP1, TIMP1 (gene 7076) | [3] | [16] | [10] | [11] | [12] | [17] | [13] | [19] | [14] | [8]

O=P(OCCCl)(OCCCl)OCCCl
inactive: [1] | [2] | TIMP1, TIMP1 (gene 7076) | [3] | [9] | [5] | [15] | [6] | [7] | [16] | [10] | [12] | [17] | [13] | [18] | [19] | [14]

CCNS(=O)(=O)C(F)(F)C(F)(F)C(F)(F)C(F)(F)C(F)(F)C(F)(F)C(F)(F)C(F)(F)F
active: [4] 48.2 µM | [6] 48.2 µM
inactive: [1] | [2] | TIMP1, TIMP1 (gene 7076) | [3] | [5] | [7] | [8]

Nc1cc(Cl)cc(C(=O)O)c1Cl
inactive: [1] | [2] | TIMP1, TIMP1 (gene 7076) | [3] | [9] | [5] | [15] | [6] | [7] | [16] | [10] | [11] | [12] | [17] | [13] | [18] | [19] | [14] | [8]

CCN(CC)N=O
inactive: [1] | [2] | TIMP1, TIMP1 (gene 7076) | [3] | [9] | [5] | [15] | [6] | [7] | [16] | [10] | [11] | [12] | [17] | [13] | [18] | [19] | [14] | [8]

CCCCCOC(=O)c1ccccc1C(=O)OCCCCC
inactive: [1] | [2] | TIMP1, TIMP1 (gene 7076) | [3] | [9] | [5] | [15] | [6] | [7] | [16] | [10] | [17] | [13] | [18] | [14] | [8]
